# Measurements as given in ChEMBL document CHEMBL4513216, “Probing the Open Global Health Chemical Diversity Library for Multistage-Active Starting Points for Next-Generation Antimalarials” (ACS Infect Dis, 2020).
# Hit rate of the full screen: of about 65,000 compounds, about 2,100 (3.2%) showed an effect of 50% or more. The median lay at about -52%. Shown is part of a subset that was picked to be rich in strong results.
# System: Plasmodium falciparum
# Test: Screen against P. falciparum Asexual Blood Stage (ABS), at 5uM
# Assay type: functional, Dd2
# Conditions: tested at 5 uM
row,Compound,INHIBITION
1,N#CC1(c2ccccc2)CCN(C(=O)C2CCCN(C(N)=O)C2)CC1 (configuration not stated),-142%
2,COc1cc2nc(NCc3scnc3C)nc(N)c2cc1OC,89.8%
3,O=C(N[C@@H]1CN[C@H]2CCCO[C@H]21)c1cnccn1,-120%
4,COc1cccc(CNC(C)Cn2cccn2)c1OC (configuration not stated),-22.3%
5,COCCN(C)C(C)Cc1ccccc1OC (configuration not stated),23.6%
6,O=C1CC[C@@H]2[C@@H](CCN2Cc2ccncc2)N1c1ccccc1,-11.8%
7,COCCN1CCN(S(=O)(=O)C2CC2)Cc2cccnc21,-40.8%
8,CCN(CC1CN(Cc2nc(C3CC3)no2)CCO1)c1cccnn1 (configuration not stated),73.3%
9,O=C(COc1ccc(F)cc1)N1CCCSCC1CN1CCOCC1 (configuration not stated),-80.2%
10,N[C@@H]1CCC[C@@H](Oc2ccc(F)cc2Oc2ccccc2)[C@@H]1O,77.4%
11,Fc1ccccc1Cn1c(C2CCNCC2)cc2cccnc21,88.7%
12,CCN1CCC2(CC1)CC(NCc1cccs1)c1ccccc1O2 (configuration not stated),85.8%
13,Cc1ccc(CN2CC[C@H]3[C@H]2CC(=O)N3c2cccnc2)o1,-38.1%
14,Cc1ccc(NC(=O)NC(C)c2nc[nH]n2)cc1Cl (configuration not stated),-107%
15,Cn1c(CN2CCCCC2)cc(=O)c(O)c1CN1CCCCC1,81.8%
16,Cc1cccc(Nc2ccc(C3CCCCN3)cn2)n1 (configuration not stated),81.4%
17,Cc1cccnc1N1CC2(CCN(Cc3cnn(C)c3)C2)C1,23.4%
18,NC(=O)c1cnn2c1NCC(CNCC1(c3ccccc3)CCC1)C2 (configuration not stated),22.7%
19,CCc1cnc(N)nc1NCCCn1cc(Cl)cn1,84.5%
20,O=C1NCC2(CCCN(Cc3ccncc3)C2)Oc2ccccc21 (configuration not stated),-7.11%
21,Cc1n[nH]c2c1C(c1ccc(O)c(Cl)c1)SCC(=O)N2 (configuration not stated),-65.6%
22,Cc1ccc(CN2CC[C@H]3NC(=O)CC[C@@H]32)o1,-34.6%
23,CCOCC(O)CN1CCN(C(=O)Cc2cccc(C)c2)CC1 (configuration not stated),59.6%
24,COCCn1ccc2c(C(=O)NC3CN4CCC3CC4)cccc21 (configuration not stated),-19.8%
25,CN1CCCC2(CCN(C(=O)c3ccncc3)C2)C1 (configuration not stated),-62%

row,Compound,INHIBITION
1,CC1CCN(C[C@H]2CN3CC[C@H]2C[C@@H]3CNC(=O)c2ccco2)CC1,-36.5%
2,c1cncc(COC[C@@H]2CCC[C@@]23CNCCO3)c1,23.4%
3,CNCCc1nc2cc(F)ccc2[nH]1,-61.7%
4,Cc1noc(C)c1CN1CC[C@@H]2O[C@@H](COCC3CC3)CC[C@@H]21,0.666%
5,O=C([C@H]1C[C@H]2OCC[C@H]2N(Cc2ccncc2)C1)N1CCCCO1,-62.9%
6,O=S(=O)(NC[C@H]1C[C@@H]2CCN1C[C@@H]2CN1CCCC1)c1ccc(Cl)cc1,89.4%
7,C[C@@H]1CN(C(=O)C2CCS(=O)(=O)CC2)CC[C@@]1(O)C1CCOCC1,71.2%
8,O=C1CSC(c2ccncc2)c2c(n(C3CCOCC3)[nH]c2=O)N1 (configuration not stated),-84.2%
9,Cc1noc(C)c1CNCc1ccccc1N(C)C1CCN(C)CC1,73.6%
10,Cc1nn(C)c2ncc(S(=O)(=O)N3CCN4CCCC4C3)cc12 (configuration not stated),-67.5%
11,Cc1cc(Cl)ccc1S(=O)(=O)NCC(C)N1CCN(C)CC1 (configuration not stated),74.3%
12,CC(C)C(NC(=O)c1ccccc1F)C(=O)N1CCC2(CC1)OCCO2 (configuration not stated),-65.9%
13,CCCN1CCN(C(=O)Cc2cccnc2)[C@H]2CS(=O)(=O)C[C@H]21,-103%
14,CC(C)NC(=O)N1CCOC2(CCNCC2)C1,16.9%
15,O=C(COc1cccc(F)c1)N1C[C@@H](O)[C@H](N2CCCC2)C1,-133%
16,CN(Cc1cncnc1)[C@H]1CN(Cc2ccco2)[C@@H]2CCCO[C@@H]21,-96.6%
17,Cc1cccc(CN2C(=O)C[C@H]3[C@@H]2CCN3Cc2cccs2)n1,-76.6%
18,Cc1ccc(CN2Cc3nnn(C)c3C(COCCN(C)C)C2)s1 (configuration not stated),73.9%
19,COc1ccc(C2SCC(=O)Nc3n[nH]cc32)c(OC)c1OC (configuration not stated),-164%
20,CN1CCC(N(C)c2ccccc2CNCc2ccco2)CC1,85.9%
21,Cc1cc(N2CCC(NCCOc3ccccc3)CC2)nc(C)n1,75.1%
22,CCN1CCN(C(=O)Cc2ccc(S(=O)(=O)C(F)F)cc2)CC1,-124%
23,CC(Cn1ccnc1)NCc1n[nH]c2c1CCC2 (configuration not stated),-33%
24,COCCN1CC=C(c2cccc(OC)c2)CC1,13.9%
25,CCC(=O)NCC(c1ccc(SC)cc1)N1CCc2sccc2C1 (configuration not stated),77.1%

row,Compound,INHIBITION
1,Cc1ccc(Cl)cc1-n1nnnc1C1(N2CCCC2)CCCCC1,-125%
2,O=C(NCCCN1CCCCC1)c1ccc(-n2ccc3ccccc32)s1,79%
3,O=C(c1ccc(Cn2ccccc2=O)o1)N1CCC2(CC1)OCCO2,1.12%
4,O=C(Cc1cccnc1)N1C[C@@H]2CC[C@H]1CN(Cc1ccc(F)cc1)C2,-13.8%
5,O=C1[C@H]2CN(C3CCOCC3)C[C@H]2CN1Cc1cccnc1,-28.2%
6,c1ccc(CN2CCCC[C@H]3CN(c4ncccn4)C[C@H]32)cc1,3.59%
7,C[C@@H]1CN(C2CCN(c3ccccc3F)CC2)CC[C@]1(C)O,87.7%
8,O=S1(=O)c2ccccc2OCC2(CCN(CCO)CC2)CN1CC1CC1,76.9%
9,COc1cc(CNCCNC(=O)c2ccc(O)cc2)ccc1SC,26.9%
10,COc1cccc(CNCc2ccc(F)c(Cl)c2)c1O,80%
11,CCCOc1ccc2ccccc2c1CN1CC[C@@]2(O)CCNC[C@H]2C1,93.2%
12,CN(C)CCN1CCN(Cc2nccs2)Cc2cccnc21,5.69%
13,O=C(Cc1c[nH]c2ccccc12)N1CCC(Nc2ccccc2)CC1,-7.04%
14,O=C(c1cccnc1)N1CCN2C[C@H](Oc3cncnc3)C[C@H]2C1,-64.5%
15,Cc1cc(CN2CC[C@H]3C[C@H](C)O[C@@H]3C2)no1,-86.2%
16,CS(=O)(=O)NCC1CCCN(Cc2ccccc2F)C1 (configuration not stated),89.2%
17,COC(=O)NCC(=O)NCC(C)(C)c1cccc(Br)c1,84.6%
18,Cc1noc(C)c1CN1CCO[C@H]2CN(CC3CC3)C[C@H]21,26.3%
19,CN(C)C(=O)[C@@H]1C[C@@H]2CCN(Cc3ccncc3)C[C@@H]2O1,-19.3%
20,COc1ccccc1C1CNC(=O)c2nc(-c3ncc[nH]3)[nH]c2C1 (configuration not stated),89.1%
21,CCCn1ncc(CN2CCCC(C(=O)c3ccc(Cl)cc3C)C2)c1C (configuration not stated),78.4%
22,Cn1cnc(S(=O)(=O)N2C[C@H]3CN(Cc4cccnc4)C[C@H]3C2)c1,-85.8%
23,CN(C)C(=O)CN1CCCC12CCCN(c1ncc(F)cn1)C2 (configuration not stated),-30.5%
24,O=C1CC2(CCN(Cc3ccoc3)C2)CN1c1cncnc1 (configuration not stated),-51.3%
25,COc1ccccc1C1(CNCc2cccc(O)c2)CCOCC1,82.8%

row,Compound,INHIBITION
1,CC(=O)c1cc(C(=O)N2CC[C@H]3CC[C@@H](C2)N3C)c(=O)[nH]c1C,-102%
2,O=C(Cc1cccnc1)N1CCC2(CC1)CCN(C1CCOC1)C2 (configuration not stated),-58.9%
3,Clc1ccccc1-c1cc(CNc2ncnc3c2CCNCC3)no1,80.3%
4,CNc1cc(C)nc(NC2CCCN(C3Cc4ccccc4C3)C2)n1 (configuration not stated),92.8%
5,COc1ccc(CCC(=O)NCCN2CCC(c3cccs3)CC2)cc1,75.8%
6,c1ccc(COC2C[C@@H]3CN(Cc4cccnc4)C[C@@H]3C2)cc1 (some centres not stated),-9.68%
7,CC(=O)N1CCC(CCNC(C)Cc2ccc(F)cc2)CC1 (configuration not stated),-0.762%
8,CCCc1cc(N2CCC(NCCc3ccc(O)cc3)CC2)nc(C)n1,82.1%
9,O=C(c1ccncc1)N1C[C@@H]2OCCN(CCN3CCCC3)[C@@H]2C1,-29.2%
10,CN1CCN(S(C)(=O)=O)Cc2cccnc21,-87.7%
11,Cc1cnc(N2CCCC3(CCCN(C)C3)C2)nc1 (configuration not stated),-9.73%
12,CC(C)Nc1cc(-c2c[nH]nc2C2CCN(C(=O)C3CC3)C2)ccn1 (configuration not stated),80.9%
13,CCn1ncc(CN2CCCC(C(=O)c3ccc(Cl)cc3)C2)c1C (configuration not stated),70.5%
14,CCc1cnc(N2CC3(CCN(Cc4ccsc4)C3)C2)nc1,-19.4%
15,COc1cc(CNC(C)Cn2cccn2)cc(Cl)c1OC (configuration not stated),-35.2%
16,CC(C)(C)n1cc(C2=CCN(CCNC(N)=O)CC2)cn1,-161%
17,O=C(C[C@@H]1COC[C@H]2CN(Cc3cccnc3)C[C@@H]12)NCC1CC1,-71.5%
18,O=C(c1ccnc(-n2cnnc2)c1)N1CCCC2(CCNC2)C1 (configuration not stated),-120%
19,c1cnc(N2CCOC3(COCCN(Cc4cc[nH]n4)C3)C2)nc1 (configuration not stated),-27.9%
20,Oc1cccc2ccc(CN3CCC4(CCNCC4)C3)nc12,89.9%
21,NC(=O)CCC1CCCN(c2ccnc3cc(F)ccc23)C1 (configuration not stated),83.4%
22,NCC1[C@H]2CN(CCc3ccccc3)C[C@@H]12 (some centres not stated),86.8%
